Assay results: PubChem BioAssay AID720616 (Broad Institute, 2013)
Results with a measured potency or affinity are listed apart. The source made the active and inactive calls.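 The calls were made as follows: active = ATP viability loss whose half-effect dose is at most twice the top dose, in all three treatment times; inconclusive = calls differ between the treatment times; inactive = inactive at every treatment time.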

Assay: cytotoxicity in U-251 glioma cells – cell-based, CellTiter-Glo ATP luminescence, several timepoints, dry powder, mechanism study for HRAS target identification, late-stage follow-up (AID 720616)
Conditions: U-251 glioblastoma viability; series mostly up to 35 µM

SMILES	outcome
Cc1onc(C(=O)N2CCN(C(c3ccc(Cl)cc3)c3ccc(Cl)cc3)CC2)c1[N+](=O)[O-]	inactive
CCC(=O)N(c1ccc(OC)c(Cl)c1)C(C(=O)NCCc1ccccc1)c1cccs1 (stereo not drawn)	inactive
Cc1onc(C(=O)N2CCN(C(c3ccncc3)c3ccncc3)CC2)c1[N+](=O)[O-]	inactive
